Test results published in PubChem BioAssay AID588342 (National Center for Advancing Translational Sciences (NCATS), 2011).
The campaign covered roughly 360,000 compounds. About 25,000 (6.9%) were called active. Inconclusive results (about 9%) are left out. Many of the other results were omitted from the sample, so actives are more common in it than they were. A number with no mark means an inactive call. The call rests on the fitted dose curve; in most records, active means well fitted inhibition curve with a large enough effect; inconclusive means small, poorly fitted or top-dose-only effect; inactive means flat fitted curve, though single readings scatter.

The compounds below were run against Luciferin 4-monooxygenase (Photinus pyralis) (UniProt P08659) (assay: qHTS profiling assay for firefly luciferase inhibitor/activator using purifed enzyme and Km concentrations of substrates (counterscreen for miR-21 project)). Conditions: purified FLuc, luminescence inhibition; series mostly up to 57.5 µM; activity change, negative = inhibition: at the top concentration.
Summary of the method: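 Purified P. pyralis luciferase (10nM final) with 10uM D-luciferin and 10uM ATP (Km levels) in 50mM Tris acetate pH 7.5, 10mM Mg acetate, 0.01% Tween-20, 0.05% BSA; qHTS 6-point titration, ~60 µM downward; luminescence read.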
Further: nearly all actives have a fitted effect of over 55% in size.
Potency means the concentration at half of the fitted maximal effect.
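Wherever activity change, negative = inhibition is given: plate controls were vehicle for no effect and reference inhibitor for full effect.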

Chain of Luciferin 4-monooxygenase (Photinus pyralis) (P08659 whole entry, looked up): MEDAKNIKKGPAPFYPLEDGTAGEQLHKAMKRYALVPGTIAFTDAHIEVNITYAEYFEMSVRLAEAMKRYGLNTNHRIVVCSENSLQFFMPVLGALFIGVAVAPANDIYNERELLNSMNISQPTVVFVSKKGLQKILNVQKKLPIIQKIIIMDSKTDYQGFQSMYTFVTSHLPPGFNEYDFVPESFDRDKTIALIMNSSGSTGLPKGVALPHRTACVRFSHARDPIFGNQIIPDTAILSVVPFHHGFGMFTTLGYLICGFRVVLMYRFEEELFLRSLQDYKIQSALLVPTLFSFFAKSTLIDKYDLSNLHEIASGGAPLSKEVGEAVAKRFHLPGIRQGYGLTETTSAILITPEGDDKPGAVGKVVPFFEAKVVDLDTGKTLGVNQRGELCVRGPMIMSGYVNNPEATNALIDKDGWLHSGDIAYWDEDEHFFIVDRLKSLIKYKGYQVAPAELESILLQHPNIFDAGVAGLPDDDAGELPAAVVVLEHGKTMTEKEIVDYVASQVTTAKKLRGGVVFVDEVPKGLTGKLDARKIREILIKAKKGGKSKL

Row | Structure (SMILES) | activity change, negative = inhibition | Potency
1 | COC(=O)c1cc(NC(=O)c2nn(C)c(=O)c3ccccc23)cc(C(=O)OC)c1 |  | inactive
2 | O=C1C=C(c2ccnc3cc(Cl)ccc23)C[C@@H](c2ccc3c(c2)OCO3)C1 | 2.17% | 
3 | COc1ccc(Cc2nc3ccc(C(=O)NCc4ccc(OC)cc4OC)cc3o2)cc1 | -1.85% | 
4 | N#Cc1nc(/C=C/c2ccc(F)cc2)oc1NC1CCCCC1 | 5.61% | 
5 | Cc1ccc(F)cc1NC(=O)c1ccc2c(c1)OCO2 | -3.24% | 
6 | COc1cc(C(=O)N2CCC(c3ccncc3)CC2)cc(OC)c1OC | -0.564% | 
7 | O=C(O)Cc1ccc(NC(=O)Nc2cccc3ccccc23)cc1 | -15.7% | 
8 | Cc1ccc(-c2cc(C(=O)Nc3nn[nH]n3)c3ccccc3n2)c(C)c1 |  | 15.1 µM (active)
9 | CN1CCN(c2ccc(NC(=O)c3cc(Cl)c4c(c3)OCCO4)cc2)CC1 |  | 10.7 µM (active)
10 | O=C(NC(=S)Nc1cccc(-c2ccc(CO)o2)c1)c1cccs1 |  | 19 µM (active)
11 | CS(=O)(=O)Nc1ccc(C(=O)N2CCCC2)cc1 | 1.38% | 
12 | Cc1ccc(NC(=O)c2ccccn2)cc1S(=O)(=O)N1CCOCC1 | -1.27% | 
13 | CCOC(=O)N1CCc2c(sc3c2c(=O)n(-c2ccc(CC)cc2)c(=O)n3C)C1 | 0.141% | 
14 | CCOC(=O)c1c(NC(=O)c2cc(CC)on2)sc(C(C)=O)c1C | 0.398% | 
15 | COc1ccc(NC(=O)CCN2CCN(CCO)CC2)cc1 | -2.42% | 
16 | Cc1nnc(SCC(=O)NCc2ccccc2Cl)c2nn(-c3ccccc3)c(C)c12 | -15.3% | 
17 | CC(C)C(C)NC(=O)COc1ncnc2ccccc12 (stereo not given) | 4.9% | 
18 | Cc1ccc(S(=O)(=O)N2CC(O)C[C@H]2C(=O)OCC(=O)Nc2ccc(N3CCOCC3)cc2)cc1C (stereo not given in full) | -11.1% | 
19 | CCN(CC)C(=O)CSC1c2ccccc2C(=O)N1c1ccccc1 (stereo not given) | -6.61% | 
20 | COc1ccc(Cl)cc1NC(=O)CN(C)CC(=O)Nc1ccc2c(c1)OCO2 | 3.37% | 
21 | CC(C)(C)NC(=O)NC(=O)COC(=O)CCC1CCCCC1 | 2.91% | 
22 | CC(C)NC(=O)C(=O)N/N=C/c1ccco1 | 5.52% | 
23 | CCOC(=O)c1cc(-c2ccc(OC)c(S(=O)(=O)Nc3ccc(OC)cc3OC)c2)on1 | -6.63% | 
24 | Cc1ccc2nc(/C(C#N)=C/c3ccccc3F)[nH]c2c1 |  | 8.49 µM (active)
25 | CC(=O)N/C(=C/c1ccc(OC(F)F)cc1)C(=O)O | -0.154% | 
26 | CCOC(=O)[C@H]1[C@H]2COc3ccc(C)cc3[C@@H]2N2C(=O)CN(Cc3ccc(F)cc3)C(=O)[C@@]12C | 0.429% | 
27 | O=C(c1ccc2c(c1)N(Cc1ccc(Cl)cc1)C(=O)c1ccccc1S2(=O)=O)N1CCCCC1 | 7.03% | 

Row | Structure (SMILES) | activity change, negative = inhibition | Potency
28 | COc1ccc(Cn2c(=O)c3oc4ccccc4c3n(CC(=O)Nc3ccc(F)cc3F)c2=O)cc1 | 1.11% | 
29 | COc1cc(C)c(C)cc1S(=O)(=O)N1CCCc2ccccc21 | 5.54% | 
30 | Cn1ccc(NC(=O)Nc2ccc(Cl)cc2)n1 |  | 16.9 µM (active)
31 | CC(NC(=O)Nc1cccc([N+](=O)[O-])c1)c1ccc2c(c1)OCO2 (stereo not given) | -1.01% | 
32 | Cc1nc(Nc2ccc3c(c2)OCCO3)c2nnn(Cc3ccccc3Cl)c2n1 |  | 26.9 µM (active)
33 | O=C1Cc2cc(S(=O)(=O)Nc3ccc(OC(F)(F)F)cc3)cc3c2N1CCC3 | 3.14% | 
34 | Cc1ccc(-c2cc(N)on2)cc1 |  | 16.9 µM (active)
35 | Cc1ccc(SCCC(=O)NCc2ccccn2)cc1 | -0.446% | 
36 | COc1cccc(CNC(=O)c2ccc3c(c2)sc2nc(-c4cccc(OC)c4)cn23)c1 | 1.31% | 
37 | Cn1c(=O)c(=O)n(C)c2cc(NC(=O)c3ccccc3Br)ccc21 | 4.88% | 
38 | CN(Cc1ccccc1)c1ncnc2onc(-c3ccc(F)cc3)c12 | -17.8% | 
39 | CC1Cc2ccccc2N1C(=O)CSc1nnc(C2CC2)n1C (stereo not given) | 0.0229% | 
40 | CC(=O)c1ccc(N2CCN(C(=O)c3ccc(Cl)c(S(=O)(=O)NC4CC4)c3)CC2)c(F)c1 | -5.23% | 
41 | COc1ccc(CNC(=O)CCc2c(C)nn(-c3ccc(N4CCCC4)nn3)c2C)cc1 | 3.1% | 
42 | COc1ccc(C(=O)Nc2ccc(CN3CCOCC3)cc2)cc1 |  | 12 µM (active)
43 | CC1CCCC(NC(=O)COC(=O)[C@@H]2CC(O)CN2S(=O)(=O)c2ccc3c(c2)OCCO3)C1C (stereo not given in full) | -0.286% | 
44 | O=C(O)c1ccc(/C=N/NC(=S)NCc2ccccc2)cc1 | -4% | 
45 | COc1ccc(C(=O)C[n+]2ccc(C)cc2)cc1 |  | inactive
46 | COCCNC(=O)C1CCN(S(=O)(=O)c2ccc3c(c2)OCCO3)CC1 | 0.983% | 
47 | Cc1ccc2cc3cc(C(=O)N4CCCCCC4)oc3nc2c1 |  | 2.69 µM (active)
48 | CCS(=O)(=O)c1ccc(O)c(NC(=O)COc2ccc(Cl)cc2)c1 |  | 16.9 µM (active)
49 | C/C(=N/NC(=O)c1ccn(C)n1)c1ccncc1 | -5.86% | 
50 | CC(NC(=O)c1cc(Sc2ccc(F)cc2F)nc2ccccc12)c1ccccc1 (stereo not given) | 4.18% | 
51 | Cc1csc(=O)n1CCC(=O)OCC(=O)NNC(=O)c1ccc(Br)cc1 | 2.67% | 
52 | CCC(CC)C(=O)N1CCc2cc(OC)c(OC)cc2C1COc1ccc(F)cc1 (stereo not given) | -4.53% | 
53 | CSc1nn(Cc2cccc(C)c2)c(N)c1S(=O)(=O)c1ccccc1 | 4.36% | 
54 | COc1ccc(OC)c(CNC(=O)CCc2nc(-c3cccs3)no2)c1 | 4.41% | 

Row | Structure (SMILES) | activity change, negative = inhibition | Potency
55 | COC(=O)c1ccccc1NC(=O)C(Cc1ccccc1)N1Cc2ccccc2C1=O (stereo not given) | -3.18% | 
56 | CCN(CC)c1ccc(C2C(C(N)=O)=C(C)Nc3nc(SCc4ccccc4)nn32)cc1 (stereo not given) | -0.212% | 
57 | CN1CCN(S(=O)(=O)c2ccc(N3CCN(c4ccccc4O)CC3)c([N+](=O)[O-])c2)CC1 | -3.12% | 
58 | Cc1nnc(NC(=O)c2ccc3nccnc3c2)s1 |  | 15.1 µM (active)
59 | CC(=O)Nc1nc2ccccc2n1Cc1ccc(C)cc1 | 2.31% | 
60 | O=C(NCC12CC3CC(CC(C3)C1)C2)c1cc2nc(-c3ccccc3)cc(C(F)(F)F)n2n1 | -0.997% | 
61 | Cc1cccc(-c2noc(CCC(=O)NC3CCCC3)n2)c1 | -9.98% | 
62 | O=C(CCNS(=O)(=O)c1ccccc1)NCCCc1ccccc1 | -1.01% | 
63 | CCNC(=O)CC1C(=O)N(c2ccc(F)cc2)C(=O)N1Cc1ccc(C)cc1 (stereo not given) | -0.0307% | 
64 | CCOc1ccc(C(=O)NCC(=O)N2CCN(c3ccc(C(F)(F)F)cn3)CC2)cc1 | 6.42% | 
65 | Cc1ccc(F)cc1NC(=O)CCSc1nc(-c2ccco2)cc(C(F)(F)F)n1 | -0.691% | 
66 | O=C(c1ccco1)N1CCN(C(=O)c2cc(-c3ccccc3F)no2)CC1 |  | 13.5 µM (active)
67 | CCN1CCN(Cc2c(O)ccc3oc(C)c(C(=O)Nc4ccc(C)cc4C)c23)CC1 | 5.5% | 
68 | COc1ccc2c(c1)CCc1c(C(=O)N3CCCC3)noc1-2 |  | 12 µM (active)
69 | CCSc1ncc(Cl)c(C(=O)Nc2c(C(=O)c3ccccc3)oc3ccccc23)n1 | 0.97% | 
70 | CCO[C@H]1OC(C(=O)Nc2ccccc2)=C[C@@H](C2CC2)[C@@H]1CCCO | -2.36% | 
71 | O=C(NCCc1ccccn1)c1cc(-c2ccc(Cl)cc2)nc2ccccc12 |  | 16.9 µM (active)
72 | Cc1ccc(CN(C(=O)c2ccccc2[N+](=O)[O-])c2ccccn2)cc1 | 2.1% | 
73 | CSc1ccc(CCNC(=O)c2cc(C)nc3c2c(C)nn3-c2cccc(F)c2)cc1 | -1.61% | 
74 | O=C(NCC(=O)N1CCN(c2ccccc2O)CC1)c1ccc2ccccc2c1 | -17.3% | 
75 | Cc1ccc2oc3c(c(=O)c2c1)C(c1ccc([N+](=O)[O-])cc1)N(CCCN1CCOCC1)C3=O (stereo not given) | -5.94% | 
76 | CCOc1cc(C2C(C(=O)Nc3ccc(OC)cc3)=C(C)Nc3nc(SC)nn32)ccc1O (stereo not given) | -0.395% | 
77 | CCCCOc1ccc(C(=O)N2CC(=O)Nc3ccc(Br)cc3C2c2ccc(F)cc2)cc1 (stereo not given) | 2.33% | 
78 | COc1ccccc1/C=C1\SC(=O)N(CCC(=O)N(C)C2CCS(=O)(=O)C2)C1=O (stereo not given) |  | 16.9 µM (active)
79 | COCCN(C(=O)CC1CCCCC1)c1c(N)n(CC(C)C)c(=O)[nH]c1=O | 0.775% | 
80 | CCN(C(=O)Cn1cc(S(=O)(=O)N2CCN(c3ccccc3F)CC2)c2ccccc2c1=O)c1ccc(C)c(C)c1 | -4.46% | 
81 | Cc1cccc(C(=O)N2CCC(c3nc4ccccc4s3)CC2)c1 | -2.17% | 

Row | Structure (SMILES) | activity change, negative = inhibition | Potency
82 | NS(=O)(=O)c1ccc(-c2ccc(/C=C3\SC(=O)NC3=O)o2)cc1 |  | 13.5 µM (active)
83 | CCC(=O)N1CCc2cc(CNC(=O)Nc3ccccc3Cl)ccc21 | -15.3% | 
84 | CC1CCCCC12NC(=O)N(CC(=O)OCC(=O)NCc1ccc(F)cc1)C2=O (stereo not given) | -0.371% | 
85 | Cc1cc(SCc2c(F)cccc2Cl)nc(=O)[nH]1 | 1.07% | 
86 | COc1ccc(-n2nc(C(=O)NCC(=O)N3CCCCCC3)c3ccccc3c2=O)cc1Cl |  | 3.38 µM (active)
87 | Cc1cc2c(=O)n(CC(=O)NCC(=O)Nc3ccc(C(C)C)cc3)cnc2s1 | 0.706% | 
88 | CCCNC(=O)c1c(Cl)cnn1-c1ccc(C)cc1 |  | 9.53 µM (active)
89 | Cc1ccc(CCCOC(=O)C[N+]2(C)CCCC2)cc1 | 4.94% | 
90 | COc1ccccc1C(CNC(=O)c1ccc(C)c(S(=O)(=O)N2CCCCC2)c1)N(C)C (stereo not given) | -2.16% | 
91 | CCCn1c2ccccc2c2cnn(CC(=O)NCCCOC(C)C)c(=O)c21 | -5.29% | 
92 | CCOC(=O)c1ccc(NC(=O)CC2C(=O)N(c3cccc(OC)c3)C(=O)N2C2CCCCC2)cc1 (stereo not given) | -2.48% | 
93 | Cc1ccc2nc(-c3ccc(NC(=O)CN(C)S(=O)(=O)c4ccccc4)cc3)sc2c1 |  | 15.1 µM (active)
94 | Cc1cnc(NC(=O)c2ccc(Cl)nc2)s1 |  | 12 µM (active)
95 | Cc1ccc(-c2nn3c(=O)cc(CN4CCN(C(=O)Nc5cccc(C(F)(F)F)c5)CC4)nc3s2)cc1 | 1.5% | 
96 | Cc1cccn2c(=O)c(/C=C3\SC(=S)N(CC(C)C)C3=O)c(NCCCOC(C)C)nc12 | 1.38% | 
97 | CCOc1ccc(S(=O)(=O)Nc2ccc(C(=O)NCCCN3CCCC3=O)cc2)cc1 | 0.869% | 
98 | O=C(OCc1ccc([N+](=O)[O-])cc1)c1ccccn1 | -0.663% | 
99 | Cc1ccc(C)c(OCC(=O)NNC(=O)C2CCC2)c1 | 8.82% | 
100 | O=C(Cc1c[nH]c2ccccc12)N/N=C/c1cccc(F)c1 | -15.3% | 
101 | CCn1c(COc2c(C)cccc2C)nnc1SCc1nc2ccccc2c(=O)[nH]1 | 7.76% | 
102 | Cc1ccccc1NC(=O)C1CCN(C(=O)NC2CCCCC2)CC1 | 1.56% | 
103 | Cc1nn(C(=O)c2ccoc2C)c(N)c1-c1ccccc1 |  | 10.7 µM (active)
104 | Cc1ccc(NC(=O)c2oc3ccccc3c2NC(=O)Cc2cccs2)cc1 | 1.25% | 
105 | O=C(CC1CCCCC1)NCc1ccccc1 | -18.6% | 
